The results in this text go back to PubChem BioAssay (NCATS).

A short description of experiment [1]: qHTS drug screen for cell cycle checkpoint inhibitors in PARPi-resistant BRCA-mutant ovarian cancer cell lines. (AID 1963452; calls by dose curve; also: potency is read from the fitted curve at half-maximal effect). The following applies: PEO1/OlaR viability, CellTiter-Glo luminescence, 96 h; for Z-AUC: stronger effect = lower value. The method, boiled down:
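PEO1, PEO4 and PEO1/OlaR ovarian cancer cells, 600 per well, exposed 96 h at 37C to a dilution series. Viability read by CellTiter-Glo luminescence, normalized to DMSO and empty wells; activity summarized as Z-AUC.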

The nature of experiment [2]: qHTS for identification of novel therapeutic agents for treatment of microphthalmiaassociated transcription factor (MiT) renal cell carcinoma (RCC) (AID 1963991; calls by dose curve; also: potency is read from the fitted curve at half-maximal effect). Conditions: CellTiter-Glo, 48 h; for z-score: stronger effect = lower value. The method, boiled down:
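Curves over 11 concentrations were fitted to CellTiter-Glo luminescence, scaled between empty wells (0%) and DMSO (100%) viability. Cells were UOK109, UOK124 and UOK145 TFE3-fusion RCC lines at 500/well, exposed 48 hours at 37 C.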

Experiment [3] can be described thus: qHTS profiling for inhibitors of Plasmodium falciparum proliferation (AID 504749).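 Also: 0% = DMSO vehicle and full inhibition = artemisinin control; nearly all actives have a fitted effect of over 60% in size.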 Conditions: P. falciparum in erythrocytes, SYBR Green DNA, 72 h, at 28.7 µM (top of the series). The method, boiled down:
(§1)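 Parasite proliferation within erythrocytes, 72 h exposure. Endpoint: SYBR Green I fluorescence after overnight lysis at room temperature. Controls: 0.29 uM artemisinin, DMSO.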
(In qHTS, concentration-response curves come from the screen itself.)

A further experiment deals with 3D7. The experiment is described as above. Conditions: P. falciparum in erythrocytes, SYBR Green DNA, 72 h; series mostly up to 28.7 µM. The method, boiled down: as §1
The test system of the next experiment is 7G8. Described as above. The following applies: P. falciparum in erythrocytes, SYBR Green DNA, 72 h; series mostly up to 28.7 µM. The method, boiled down: as §1
Another experiment has as its system AA1029. The description is as above. The following applies: P. falciparum in erythrocytes, SYBR Green DNA, 72 h; series mostly up to 28.7 µM. The method, boiled down:
as §1

The next experiment has as its system AS120. The description is as above. Conditions: P. falciparum in erythrocytes, SYBR Green DNA, 72 h; series mostly up to 28.7 µM. The method, boiled down:
as §1

The subject of the next experiment is ATS189. The experiment is described as above. Conditions: P. falciparum in erythrocytes, SYBR Green DNA, 72 h; series mostly up to 28.7 µM. The method, boiled down:
as §1

The subject of a further experiment is ATS95. Described as above. The following applies: P. falciparum in erythrocytes, SYBR Green DNA, 72 h; series mostly up to 28.7 µM. The method, boiled down:
as §1

The test system of another experiment is C2A. The experiment is described as above. The following applies: P. falciparum in erythrocytes, SYBR Green DNA, 72 h; series mostly up to 28.7 µM. The method, boiled down: as §1
For another experiment, the system named is CP185. Described as above. The following applies: P. falciparum in erythrocytes, SYBR Green DNA, 72 h; series mostly up to 28.7 µM. The method, boiled down: as §1
The subject of another experiment is CP191. The experiment is described as above. The following applies: P. falciparum in erythrocytes, SYBR Green DNA, 72 h; series mostly up to 28.7 µM. The method, boiled down:
as §1

The subject of another experiment is CP192. The description is as above. The following applies: P. falciparum in erythrocytes, SYBR Green DNA, 72 h; series mostly up to 28.7 µM. The method, boiled down: as §1
The subject of the next experiment is CP194. The description is as above. The following applies: P. falciparum in erythrocytes, SYBR Green DNA, 72 h; series mostly up to 28.7 µM. In a few lines:
as §1

The subject of another experiment is CP201. Described as above. Conditions: P. falciparum in erythrocytes, SYBR Green DNA, 72 h; series mostly up to 28.7 µM. The method, boiled down: as §1
A further experiment relates to CP211. The description is as above. Conditions: P. falciparum in erythrocytes, SYBR Green DNA, 72 h; series mostly up to 28.7 µM. In a few lines: as §1
Another experiment has as its system CP215. The experiment is described as above. The following applies: P. falciparum in erythrocytes, SYBR Green DNA, 72 h; series mostly up to 28.7 µM. In a few lines:
as §1

In the next experiment the test system is CP217. The description is as above. The following applies: P. falciparum in erythrocytes, SYBR Green DNA, 72 h; series mostly up to 28.7 µM. The method, boiled down: as §1
Another experiment has as its system CP237. The description is as above. The following applies: P. falciparum in erythrocytes, SYBR Green DNA, 72 h; series mostly up to 28.7 µM. In a few lines: as §1
Another experiment has as its system CP238. The description is as above. Conditions: P. falciparum in erythrocytes, SYBR Green DNA, 72 h; series mostly up to 28.7 µM. The method, boiled down: as §1
The mark [4] stands for this setting: measured here: PEO1 parental Z-AUC.
The mark [5] stands for this setting: TFE3-RCC UOK109 viability, measured here: UOK109 Z-AUC.
The mark [6] stands for this setting: TFE3-RCC viability, measured here: UOK124 Z-AUC.
Setting [7] is: TFE3-RCC viability, measured here: UOK145 Z-AUC.

Each structure is given as a SMILES string. Records with an inconclusive call do not appear. The source made the active and inactive calls. Unless noted, calls follow the shape of the dose curve; as a rule, active = well fitted inhibition curve with a large enough effect; inconclusive = small, poorly fitted or top-dose-only effect; inactive = flat fitted curve, though single readings scatter.

`c1ccc2c(CN3CCNCC3)cccc2c1`: the Z-AUC in experiment [1] is -0.771 (inactive); in [1] (setting [4]), -0.119; in experiment [1] (measured here: PEO4 Z-AUC), -0.706.

For the compound `C#CC1(O)CCC2C3CCC4=CC(=O)CCC4(C)C3CCC21C` (centres undefined), the figures for the Z-AUC in experiment [1], in experiment [1] (setting [4]) and in experiment [1] (measured here: PEO4 Z-AUC) were 0.597 (inactive), 0.372 and 0.608, respectively. Moreover, the z-score in [2] (setting [5]) was 0.285; in experiment [2] (setting [6]), 0.199; in experiment [2] (setting [7]) it was 0.147. For the same compound, the activity, negative = inhibition in experiment [3] (parasite line A) is 7.72% (inactive); in experiment [3] (parasite line B) it was 0.354% (inactive). Besides, the Potency entry in the experiment with 3D7, with 7G8, with AA1029, in the experiment with AS120, in the experiment with ATS189 and in the experiment with ATS95 was “inactive” in each case. In addition, the Potency entry with C2A, in the experiment with CP185, in the experiment on CP191, with CP192, in the experiment with CP194 and with CP211 was “inactive” each time. Moreover, the Potency result in the experiment on CP215, in the experiment with CP217, with CP237 and with CP238 was “inactive” each time. Further, the call in the experiment with CP201 was inactive.

`CN1CCN(c2ccc([N+](=O)[O-])c3no[n+]([O-])c23)CC1`: the figures for the Z-AUC in experiment [1], in [1] (setting [4]) and in experiment [1] (measured here: PEO4 Z-AUC) were 1.21 (inactive), 1.82 and 1.04, respectively.

In the case of `CC[C@@]1(O)C(=O)OCc2c1cc1n(c2=O)Cc2cc3ccccc3nc2-1`, the results for the Potency in [1] and in [2] (TFE3-RCC UOK109 viability) were 38.9 nM (active) and 590 nM (active), respectively. The results for the Z-AUC in experiment [1] (setting [4]) and in experiment [1] (measured here: PEO4 Z-AUC) were -2.44 and -1.71, respectively. Besides, the z-score in experiment [2] (setting [5]) is -1.89; in experiment [2] (setting [6]), -3.04; in [2] (setting [7]), -3.18.

For `O=C(N[C@@H](COc1ccc2[nH]c(=O)[nH]c2c1)c1ccccc1)c1cccn(Cc2ccc(F)c(F)c2)c1=O`, the Z-AUC in [1] was -0.315 (inactive); in experiment [1] (setting [4]), 0.00624; in experiment [1] (measured here: PEO4 Z-AUC) it was 0.64.

For `CCOP(=O)(OCC)C(C)NC(=O)N(CCCl)N=O` (centres undefined), the Z-AUC in experiment [1] was 1.21 (inactive); in experiment [1] (setting [4]) it was 0.417; in [1] (measured here: PEO4 Z-AUC), 0.472.

Take `O=C(NCC1CCOCC1)c1cnc(Nc2ccc(Cl)cc2Cl)nc1C(F)(F)F`: the Z-AUC in experiment [1] was 1.22 (inactive); in experiment [1] (setting [4]), 0.764; in experiment [1] (measured here: PEO4 Z-AUC), 1.04.

As for `CC1=NN=C(c2ccc(N)cc2)c2cc3c(cc2C1)OCO3`, the z-score in experiment [2] (setting [5]) was determined as 0.644; in [2] (setting [6]) it was 0.871; in experiment [2] (setting [7]), 0.714.

`CC1=C(O)C(=O)C=C2C1=CC=C1[C@@]2(C)CC[C@@]2(C)[C@@H]3C[C@](C)(C(=O)O)CC[C@]3(C)CC[C@]12C`: the Z-AUC in [1] was -0.53 (inactive); in experiment [1] (setting [4]), -1.33; in experiment [1] (measured here: PEO4 Z-AUC), -0.972. Moreover, the Potency in experiment [2] (TFE3-RCC UOK109 viability) was 2640 nM (active). Besides, the results for the z-score in experiment [2] (setting [5]), in experiment [2] (setting [6]) and in experiment [2] (setting [7]) were -1.17, -1.16 and -1.07, respectively.

`C[C@]12CC[C@@H]3[C@@H](CCC4=CC(=O)CC[C@@H]43)[C@@H]1CC[C@@H]2OC(=O)CCc1ccccc1`: the Z-AUC was -0.102 (inactive) in experiment [1], -0.728 in experiment [1] (setting [4]) and -0.686 in experiment [1] (measured here: PEO4 Z-AUC). Moreover, the z-score in experiment [2] (setting [5]) was 0.952; in experiment [2] (setting [6]) it was 0.605; in experiment [2] (setting [7]), -2.12.

With `CN(C)[C@@H]1C(=O)C(C(N)=O)=C(O)[C@@]2(O)C(=O)C3=C(O)c4c(O)cccc4[C@@](C)(O)[C@H]3[C@H](O)[C@@H]12`, the Z-AUC in [1] is -0.415 (inactive); in [1] (setting [4]) it was -0.31; in experiment [1] (measured here: PEO4 Z-AUC), 0.0838. In addition, the z-score worked out at 2.05 in experiment [2] (setting [5]), 0.404 in experiment [2] (setting [6]) and 0.671 in [2] (setting [7]). Also, the Potency entry with AA1029, in the experiment on ATS189, with CP185, in the experiment on CP191, with CP192 and in the experiment on CP194 was “inactive” each time. Moreover, the Potency result in the experiment with CP211, with CP217 and in the experiment with CP238 was “inactive” each time. In the experiment on CP201, the compound was classed as inactive.
